According to PubChem BioAssay (NCATS):
Records with an inconclusive call do not appear. The source made the active and inactive calls. Calls come from the whole dose curve; as a rule, active = well fitted inhibition curve with a large enough effect; inconclusive = small, poorly fitted or top-dose-only effect; inactive = flat fitted curve, though single readings scatter.

Columns and labels:
Experiment in all cases: qHTS profiling for inhibitors of Plasmodium falciparum proliferation (AID 504749); note: nearly all actives have a fitted effect of over 60% in size
Details in all cases: P. falciparum in erythrocytes, SYBR Green DNA, 72 h; series mostly up to 28.7 µM
CP291 = tested on: CP291
Outline: (§1)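 P. falciparum-infected erythrocytes (0.3% parasitemia, 2.5% hematocrit final) were exposed to compounds for 72 h at 37 C in 5% CO2, then lysed with SYBR Green buffer overnight at room temperature; parasite DNA fluorescence was normalized to artemisinin and DMSO controls.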

CP297 = tested on: CP297
Outline: as §1

CP305 = tested on: CP305
Outline: as §1

CP315 = tested on: CP315
Outline: as §1

CP325 = tested on: CP325
Outline: as §1

CP329 = tested on: CP329
Outline: as §1

CP335 = tested on: CP335
Outline: as §1

DFO2036 = tested on: DFO2036
Outline: as §1

DIV30 = tested on: DIV30
Outline: as §1

Dd2 = tested on: Dd2
Outline: as §1

ECU = tested on: ECU
Outline: as §1

FAB9 = tested on: FAB9
Outline: as §1

HB3 = tested on: HB3
Outline: as §1

JCK = tested on: JCK
Outline: as §1

N140 = tested on: N140
Outline: as §1

P93_24 = tested on: P93_24
Outline: as §1

DIV14 = tested on: DIV14
Outline: as §1

DIV17 = tested on: DIV17
Outline: as §1

GB4 = tested on: GB4
Outline: as §1

ICS = tested on: ICS
Outline: as §1

Measured: Potency
Potency is the fitted concentration of half-maximal effect.

CCSc1ccc2c(c1)N(CCCN1CCN(C)CC1)c1ccccc1S2
not listed: DIV14 | DIV17 | GB4 | ICS
inactive: all other assays above

Cn1c(=O)c2c(ncn2CCOC(=O)C(C)(C)Oc2ccc(Cl)cc2)n(C)c1=O
not listed: DFO2036 | ECU | N140 | P93_24
inactive: all other assays above

C=CCN1CCCC1CNC(=O)c1cc(S(N)(=O)=O)cc(OC)c1OC (centres undefined)
not listed: DFO2036
inactive: all other assays above

CCOC(=O)[C@@H](N)CS
not listed: CP335
inactive: all other assays above

CCCCCc1ccc(C)cc1O
active: ICS 7.08 µM
not listed: DIV14 | DIV17 | GB4
inactive: all other assays above

CN(C)c1ccc(C(=C2C=CC(=[N+](C)C)C=C2)c2c(O)c(S(=O)(=O)[O-])cc3cc(S(=O)(=O)O)ccc23)cc1
not listed: DIV14 | DIV17 | GB4
inactive: all other assays above

CCC(=O)c1ccc2c(c1)N(CCCN1CCN(CCO)CC1)c1ccccc1S2
active: CP291 15.1 µM | CP305 10.7 µM | CP315 9.53 µM | CP335 6.01 µM | DFO2036 8.91 µM | DIV14 9.53 µM | DIV17 13.5 µM | DIV30 13.5 µM | Dd2 5.62 µM | ECU 8.91 µM | GB4 9.53 µM | HB3 7.94 µM | ICS 5.01 µM | N140 8.91 µM | P93_24 8.91 µM
inactive: JCK

CCc1ccc(S(=O)(=O)O)cc1
not listed: CP297
inactive: all other assays above

Oc1ccc(Cl)c2c1CCC2
not listed: CP297 | CP335 | DIV17 | ICS
inactive: all other assays above

CO/N=C(\C(=O)N[C@@H]1C(=O)N2C(C(=O)[O-])=C(C[n+]3cccc4c3CCC4)CS[C@H]12)c1csc(N)n1
not listed: CP297
inactive: all other assays above

Cc1cc(C(=O)NCCc2ccc(S(=O)(=O)NC(=O)NN3CCCCCC3)cc2)no1
not listed: CP297 | DIV30 | DIV14 | DIV17 | GB4
inactive: all other assays above
